About 83,000 compounds went through this panel and 20% of them were active in at least one assay; those are over-represented in the sample as a whole.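 Note: values are percent growth. 100 is the growth of untreated cells, values between 100 and 0 indicate rising inhibition; between -100 and 0 indicates cell death.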 Active and inactive are the calls of the source. The calls were made as follows: active = growth percent below 10; inactive = the rest.
Key:
Assay in all cases: NCI-60 one-dose screen, 48 h (100 = growth as untreated, 0 = no growth, -100 = all killed)
Settings in all cases: 10 µM unless noted
DU-145 prostate = tested on: DU-145 prostate
K-562 leukemia = tested on: K-562 leukemia
MALME-3M melanoma = tested on: MALME-3M melanoma
MDA-MB-231 breast = tested on: MDA-MB-231 breast
RXF 393 renal = tested on: RXF 393 renal
SF-268 CNS = tested on: SF-268 CNS
SF-295 CNS = tested on: SF-295 CNS
SF-539 CNS = tested on: SF-539 CNS
UACC-257 melanoma = tested on: UACC-257 melanoma
M14 melanoma = tested on: M14 melanoma
HCT-15 colon = tested on: HCT-15 colon
HT29 colon = tested on: HT29 colon
SNB-75 CNS = tested on: SNB-75 CNS
SNB-19 CNS = tested on: SNB-19 CNS
PC-3 prostate = tested on: PC-3 prostate
SK-MEL-5 melanoma = tested on: SK-MEL-5 melanoma
UACC-62 melanoma = tested on: UACC-62 melanoma
LOX IMVI melanoma = tested on: LOX IMVI melanoma
SK-MEL-28 melanoma = tested on: SK-MEL-28 melanoma

Measured: growth

O=C1c2c(c3c4cccnc4[nH]c3c3ccc4ccccc4c23)C(=O)N1O
active: LOX IMVI melanoma -31.5%
inactive: DU-145 prostate 54.8% | K-562 leukemia 29.7% | MALME-3M melanoma 63.1% | MDA-MB-231 breast 85.9% | RXF 393 renal 47.9% | SF-268 CNS 37.6% | SF-295 CNS 91.8% | SF-539 CNS 39.6% | UACC-257 melanoma 76.4% | M14 melanoma 49% | HCT-15 colon 69% | HT29 colon 27.9% | SNB-75 CNS 101% | SNB-19 CNS 29.7% | PC-3 prostate 43.1% | SK-MEL-5 melanoma 23.2% | UACC-62 melanoma 24.4% | SK-MEL-28 melanoma 46.1%

Oc1ccc(Cc2ccc(O)c3ncccc23)c2cccnc12
active: K-562 leukemia 9.66% | MALME-3M melanoma -14.1% | MDA-MB-231 breast 5.46% | RXF 393 renal 9.57% | SF-295 CNS -20.5% | UACC-257 melanoma -8.29% | PC-3 prostate 5.52% | SK-MEL-5 melanoma -47.3% | UACC-62 melanoma 1.18%
inactive: DU-145 prostate 23.5% | SF-268 CNS 27.5% | SF-539 CNS 14.1% | M14 melanoma 17% | HCT-15 colon 13.1% | HT29 colon 57.6% | SNB-75 CNS 12.9% | SNB-19 CNS 15.9% | LOX IMVI melanoma 16.7% | SK-MEL-28 melanoma 30.3%

CCN1CCN(c2nc(NNC(=O)c3ccc(OC)cc3)nc(N3CCN(C(c4ccccc4)c4ccccc4)CC3)n2)CC1
active: MALME-3M melanoma -63.7% | M14 melanoma -40.5% | SK-MEL-5 melanoma -74.4% | LOX IMVI melanoma 1.43%
inactive: DU-145 prostate 72.2% | K-562 leukemia 14% | MDA-MB-231 breast 82.9% | RXF 393 renal 55.7% | SF-268 CNS 81.8% | SF-295 CNS 71.3% | SF-539 CNS 73.2% | UACC-257 melanoma 10.3% | HCT-15 colon 22.2% | HT29 colon 15.6% | SNB-75 CNS 45.9% | SNB-19 CNS 78.3% | PC-3 prostate 30.2% | UACC-62 melanoma 68.3% | SK-MEL-28 melanoma 64.1%

CN(CCNc1ccc(C(=N)N)cc1)c1ccc(C(=N)N)cc1
inactive: DU-145 prostate 66.6% | K-562 leukemia 74.4% | MALME-3M melanoma 84.7% | MDA-MB-231 breast 91.8% | RXF 393 renal 109% | SF-268 CNS 99.4% | SF-295 CNS 54.3% | SF-539 CNS 101% | UACC-257 melanoma 55.1% | M14 melanoma 96.1% | HCT-15 colon 84.5% | HT29 colon 101% | SNB-75 CNS 96.8% | SNB-19 CNS 104% | PC-3 prostate 82.2% | SK-MEL-5 melanoma 67% | UACC-62 melanoma 72.6% | LOX IMVI melanoma 82.4% | SK-MEL-28 melanoma 94.8%

Cn1ccnc1C(=O)/C=C/c1ccc(C(=O)Nc2ccccc2F)cc1
active: MDA-MB-231 breast -2.25% | SF-295 CNS 6.25% | SF-539 CNS -8.53% | M14 melanoma 8.56% | LOX IMVI melanoma -41.1%
inactive: DU-145 prostate 20.7% | K-562 leukemia 12.6% | MALME-3M melanoma 54.7% | RXF 393 renal 16.4% | SF-268 CNS 24.7% | UACC-257 melanoma 66.7% | HCT-15 colon 14.2% | HT29 colon 10.9% | SNB-75 CNS 56.2% | SNB-19 CNS 21.1% | PC-3 prostate 25.1% | SK-MEL-5 melanoma 83.7% | UACC-62 melanoma 37.3% | SK-MEL-28 melanoma 59.2%

CN(C)CCCN(CCC1CCCCC1)CCC1CCCCC1
inactive: DU-145 prostate 80.9% | K-562 leukemia 26% | MDA-MB-231 breast 19.4% | RXF 393 renal 70.8% | SF-268 CNS 75.2% | SF-295 CNS 69.4% | SF-539 CNS 49.6% | HCT-15 colon 15% | SNB-75 CNS 62.2% | SNB-19 CNS 86.7% | PC-3 prostate 46.9%
active: MALME-3M melanoma -79.4% | UACC-257 melanoma -65.3% | M14 melanoma -97.2% | HT29 colon 7.47% | UACC-62 melanoma -78.5% | LOX IMVI melanoma 5.93% | SK-MEL-28 melanoma -97.8%

N=C(N)c1ccc(-c2ccc(-c3ccccc3)s2)nc1
inactive: DU-145 prostate 92.1% | K-562 leukemia 14.5% | MALME-3M melanoma 101% | MDA-MB-231 breast 86.1% | RXF 393 renal 87.2% | SF-268 CNS 93.8% | SF-295 CNS 88% | SF-539 CNS 88.2% | UACC-257 melanoma 96% | M14 melanoma 88.7% | HCT-15 colon 44.9% | HT29 colon 26.7% | SNB-75 CNS 88.4% | SNB-19 CNS 87.5% | PC-3 prostate 80.5% | SK-MEL-5 melanoma 87.5% | UACC-62 melanoma 91.6% | LOX IMVI melanoma 51.3% | SK-MEL-28 melanoma 109%

O=C(Nc1ncc(Cc2cc(C(F)(F)F)ccc2Cl)s1)C(=S)N1CCOCC1
inactive: DU-145 prostate 100% | K-562 leukemia 82.2% | MALME-3M melanoma 92.7% | MDA-MB-231 breast 87.4% | RXF 393 renal 92.6% | SF-268 CNS 88.7% | SF-295 CNS 88.8% | SF-539 CNS 101% | UACC-257 melanoma 95% | M14 melanoma 86.7% | HCT-15 colon 78.6% | HT29 colon 95.1% | SNB-75 CNS 86.7% | SNB-19 CNS 96.9% | PC-3 prostate 81.3% | SK-MEL-5 melanoma 96.6% | UACC-62 melanoma 72.6% | LOX IMVI melanoma 90.5% | SK-MEL-28 melanoma 114%

O=C(Cn1cc(CSc2nc3ccccc3o2)nn1)Nc1ccc([N+](=O)[O-])cc1
inactive: DU-145 prostate 108% | K-562 leukemia 92.6% | MALME-3M melanoma 104% | MDA-MB-231 breast 91.5% | RXF 393 renal 108% | SF-268 CNS 91.8% | SF-295 CNS 102% | SF-539 CNS 101% | UACC-257 melanoma 110% | M14 melanoma 96.2% | HCT-15 colon 106% | HT29 colon 93.9% | SNB-75 CNS 79.4% | SNB-19 CNS 96.3% | SK-MEL-5 melanoma 99.1% | UACC-62 melanoma 68.5% | LOX IMVI melanoma 94.5% | SK-MEL-28 melanoma 105%

C#CCOc1ccc(C2=NN(CCCC)C3N=C(Cl)c4ncn(CCCC)c4N23)cc1OCC#C (configuration not stated)
inactive: DU-145 prostate 94.1% | K-562 leukemia 71.2% | MALME-3M melanoma 107% | MDA-MB-231 breast 91.7% | RXF 393 renal 76.1% | SF-268 CNS 90.1% | SF-295 CNS 88.4% | SF-539 CNS 101% | UACC-257 melanoma 85.7% | M14 melanoma 92.2% | HCT-15 colon 88.9% | HT29 colon 96.9% | SNB-75 CNS 83.3% | SNB-19 CNS 94.6% | PC-3 prostate 63.6% | SK-MEL-5 melanoma 89.7% | UACC-62 melanoma 69.6% | LOX IMVI melanoma 85.8% | SK-MEL-28 melanoma 93.6%

Cc1ccc(C2(C)NC(=O)N(CC(=O)Nc3cccc(C)c3)C2=O)cc1 (configuration not stated)
inactive: DU-145 prostate 110% | K-562 leukemia 112% | MALME-3M melanoma 100% | MDA-MB-231 breast 99.4% | RXF 393 renal 101% | SF-268 CNS 104% | SF-295 CNS 107% | SF-539 CNS 103% | UACC-257 melanoma 101% | M14 melanoma 110% | HCT-15 colon 94.4% | HT29 colon 96.6% | SNB-75 CNS 77.1% | SNB-19 CNS 102% | PC-3 prostate 60.1% | SK-MEL-5 melanoma 98.3% | UACC-62 melanoma 84% | LOX IMVI melanoma 96.3% | SK-MEL-28 melanoma 107%

N#CSCc1cc(Cl)c(CSC#N)cc1Cl
inactive: DU-145 prostate 59.7% | K-562 leukemia 29.2% | MALME-3M melanoma 58% | MDA-MB-231 breast 57.6% | RXF 393 renal 34.3% | SF-268 CNS 63.3% | SF-295 CNS 97.5% | SF-539 CNS 45.7% | UACC-257 melanoma 103% | M14 melanoma 27.4% | HCT-15 colon 31.9% | HT29 colon 40.6% | SNB-75 CNS 47.9% | SNB-19 CNS 89% | PC-3 prostate 75.8% | SK-MEL-5 melanoma 48.5% | UACC-62 melanoma 71.1% | LOX IMVI melanoma 30.5% | SK-MEL-28 melanoma 87.9%

O=C(Nc1ccc2[nH]ncc2c1)c1csc(Nc2ccccc2)n1
inactive: DU-145 prostate 21.4% | K-562 leukemia 20.7% | MALME-3M melanoma 69% | MDA-MB-231 breast 58.5% | RXF 393 renal 12.9% | SF-268 CNS 56.6% | SF-295 CNS 22.6% | SF-539 CNS 22.5% | UACC-257 melanoma 77.2% | M14 melanoma 24.5% | HCT-15 colon 16.9% | HT29 colon 11.8% | SNB-75 CNS 36% | SNB-19 CNS 30.1% | PC-3 prostate 38.7% | SK-MEL-5 melanoma 12.3% | UACC-62 melanoma 26.8% | LOX IMVI melanoma 40.8% | SK-MEL-28 melanoma 64.1%

CC(=O)c1ccc(Nc2nccc(-c3ccc(Cl)cc3)n2)cc1
inactive: DU-145 prostate 102% | K-562 leukemia 83.9% | MALME-3M melanoma 101% | MDA-MB-231 breast 101% | RXF 393 renal 103% | SF-268 CNS 93% | SF-295 CNS 101% | SF-539 CNS 92.3% | UACC-257 melanoma 106% | M14 melanoma 101% | HCT-15 colon 82.3% | HT29 colon 86.2% | SNB-75 CNS 105% | SNB-19 CNS 98% | PC-3 prostate 89.6% | SK-MEL-5 melanoma 102% | UACC-62 melanoma 86.5% | LOX IMVI melanoma 90.7% | SK-MEL-28 melanoma 113%

COc1cc(C(=O)c2c(-c3ccccc3)oc3ccccc23)cc(OC)c1O
active: RXF 393 renal -2.49% | SF-539 CNS 8.35% | SNB-75 CNS -1.53%
inactive: DU-145 prostate 26% | K-562 leukemia 17.4% | MALME-3M melanoma 48.5% | MDA-MB-231 breast 59.7% | SF-268 CNS 59.9% | SF-295 CNS 14.3% | UACC-257 melanoma 73.2% | M14 melanoma 16.6% | HCT-15 colon 32.1% | HT29 colon 109% | SNB-19 CNS 32.8% | PC-3 prostate 43.9% | SK-MEL-5 melanoma 16.4% | UACC-62 melanoma 35.2% | LOX IMVI melanoma 37.2% | SK-MEL-28 melanoma 66%

C=C(c1ccc(OC)c(/C=C/C(=O)c2cc(OC)c(OC)c(OC)c2)c1)c1cc(OC)c(OC)c(OC)c1
active: MALME-3M melanoma -6.73% | RXF 393 renal -68.5% | SF-539 CNS -84.7% | UACC-257 melanoma 2.85% | M14 melanoma 4.85% | HCT-15 colon -21.6% | HT29 colon 0.495% | SNB-19 CNS -3.73% | SK-MEL-5 melanoma -69.3% | UACC-62 melanoma -70% | LOX IMVI melanoma -87.3% | SK-MEL-28 melanoma -77.3%
inactive: DU-145 prostate 15.6% | K-562 leukemia 12.7% | MDA-MB-231 breast 30.4% | SF-268 CNS 21.7% | SF-295 CNS 30.5% | SNB-75 CNS 49.8% | PC-3 prostate 31.5%

From PubChem BioAssay (NCI)
